Source: a collection of fitness landscapes (doi:10.1126/science.1257360)
The full ranking holds about 140,000 sequences; the median of “enrichment ratio after two sorts for PhoP signalling” is about 0, and the highest 2% start at about 11. This is one part of a sample in which the highest values are shown more often than they occur.

B1: PhoQ; a variant is named by its letters at X, in order, P23837 (parent)
chain: MKKLLRLFFPLSLRVRFLLATAAVVLVLSLAYGMVALIGYSVSFDKTTFRLLRGESNLFYTLAKWENNKLHVELPENIDKQSPTMTLIYDENGQLLWAQRDVPWLMKMIQPDWLKSNGFHEIEADVNDTSLLLSGDHSIQQQLQEVREDDDDAEMTHSVAVNVYPATSRMPKLTIVVVDTIPVELKSSYMVWSWFIYVLSANLLLVIPLLWVAAWWSLRPIEALAKEVRELEEHNRELLNPATTRELTSLVRNLNRLLKSERERYDKYRTTLTDLTHSLKTPLXXLQXXLRSLRSEKMSVSDAEPVMLEQISRISQQIGYYLHRASMRGGTLLSRELHPVAPLLDNLTSALNKVYQRKGVNISLDISPEISFVGEQNDFVEVMGNVLDNACKYCLEFVEISARQTDEHLYIVVEDDGPGIPLSKREVIFDRGQRVDTLRPGQGVGLAVAREITEQYEGKIVAGESMLGGARMEVIFGRQHSAPKDE

Variants of: B1
Experiment: enrichment ratio after two sorts for PhoP signalling (ratio (wild type AVST 3.29)); higher = more functional
Conditions: with PhoP (E. coli)

| Variant | enrichment ratio |
| --- | --- |
| RRYY | ≤ 0.25 |
| YGSL | ≤ 0.25 |
| TGLA | 27.5 |
| RGLT | ≤ 0.25 |
| NGLA | ≤ 0.25 |
| AGLS | 13.8 |
| RGLA | ≤ 0.25 |
| TGLT | 13.5 |
| AGLT | 7.3 |
| ECEP | 15.1 |
| NGLT | ≤ 0.25 |
| IPEP | ≤ 0.25 |
| AGLA | 4.99 |
| RYEP | ≤ 0.25 |
| VHMY | ≤ 0.25 |
| LARA | ≤ 0.25 |
| WQQI | ≤ 0.25 |
| FPEF | ≤ 0.25 |
| IHDS | ≤ 0.25 |
| DVNT | ≤ 0.25 |
| TGLN | 25.4 |
| TGWI | 26.1 |
| EHHE | ≤ 0.25 |
| NGLS | ≤ 0.25 |

| Variant | enrichment ratio |
| --- | --- |
| WIWI | ≤ 0.25 |
| NGLN | ≤ 0.25 |
| EHHF | ≤ 0.25 |
| EHHK | 14.4 |
| TGLS | 14.9 |
| CFLN | ≤ 0.25 |
| KSWI | ≤ 0.25 |
| RGLS | ≤ 0.25 |
| FPGM | ≤ 0.25 |
| LGWH | ≤ 0.25 |
| GMYH | ≤ 0.25 |
| PFMM | ≤ 0.25 |
| RQLT | ≤ 0.25 |
| HMPW | ≤ 0.25 |
| GHLA | ≤ 0.25 |
| DNNV | ≤ 0.25 |
| TWFG | ≤ 0.25 |
| WQAF | ≤ 0.25 |
| SQAW | ≤ 0.25 |
| STAW | 13.1 |
| YTAW | ≤ 0.25 |
| SIAW | 16.5 |
| WIAW | ≤ 0.25 |
| KYAW | ≤ 0.25 |

| Variant | enrichment ratio |
| --- | --- |
| FGTC | ≤ 0.25 |
| RLLI | ≤ 0.25 |
| DHVP | ≤ 0.25 |
| ITSI | ≤ 0.25 |
| LTSI | ≤ 0.25 |
| YTSI | ≤ 0.25 |
| TTSI | 17.1 |
| CTSI | 19.6 |
| KQSI | ≤ 0.25 |
| PECL | ≤ 0.25 |
| DRWN | ≤ 0.25 |
| TETT | 25.2 |
| MHTT | ≤ 0.25 |
| QETT | ≤ 0.25 |
| NETT | ≤ 0.25 |
| METT | 13 |
| MFTT | ≤ 0.25 |
| DEMI | ≤ 0.25 |
| SQNC | ≤ 0.25 |
| EVAF | ≤ 0.25 |
| GNFR | ≤ 0.25 |
| PGNR | ≤ 0.25 |
| RASR | ≤ 0.25 |
| STAV | 5.94 |

| Variant | enrichment ratio |
| --- | --- |
| SEIC | 32.9 |
| SEIA | 13.7 |
| SEWV | 0.784 |
| SEAV | 13.6 |
| SEIV | 18.7 |
| SERC | ≤ 0.25 |
| SEIS | 8.01 |
| SPIA | ≤ 0.25 |
| SEAE | 5.82 |
| MEIC | 11 |
| DDIA | ≤ 0.25 |
| DHWR | ≤ 0.25 |
| MSEQ | ≤ 0.25 |
| LCAF | ≤ 0.25 |
| MMGP | ≤ 0.25 |
| YYDN | ≤ 0.25 |
| PLDS | ≤ 0.25 |
| NPKR | ≤ 0.25 |
| FGMH | ≤ 0.25 |
| SFFV | ≤ 0.25 |
| SEFV | 11.8 |
| SEPV | ≤ 0.25 |
| SEIY | 21.5 |
| DDIY | ≤ 0.25 |

| Variant | enrichment ratio |
| --- | --- |
| SPIG | ≤ 0.25 |
| KYIY | ≤ 0.25 |
| SEMV | 23.8 |
| SQIG | 9.99 |
| SEMW | ≤ 0.25 |
| SEEV | 1.98 |
| SEIG | 13.1 |
| KQPW | ≤ 0.25 |
| DFRP | ≤ 0.25 |
| WSND | ≤ 0.25 |
| AMAT | 3.36 |
| YYEG | ≤ 0.25 |
| ESCY | ≤ 0.25 |
| SRIC | ≤ 0.25 |
| LWNH | ≤ 0.25 |
| LGQL | ≤ 0.25 |
| QDGH | ≤ 0.25 |
| HECK | ≤ 0.25 |
| SQCM | 19.2 |
| SNCM | 11.2 |
| FQCM | 10.7 |
| NQCM | ≤ 0.25 |
| TQCM | 33.7 |
| HECM | 24 |

| Variant | enrichment ratio |
| --- | --- |
| DWCM | ≤ 0.25 |
| IQCM | ≤ 0.25 |
| KQCM | ≤ 0.25 |
| EQCM | ≤ 0.25 |
| HFCM | 1.37 |
| SQKE | ≤ 0.25 |
| PCCP | ≤ 0.25 |
| PFFR | ≤ 0.25 |
| LMAE | ≤ 0.25 |
| MLGA | ≤ 0.25 |
| SMKT | ≤ 0.25 |
| AWAS | ≤ 0.25 |
| IGQR | ≤ 0.25 |
| DAQH | ≤ 0.25 |
| QPHG | ≤ 0.25 |
| STHG | ≤ 0.25 |
| MTHG | ≤ 0.25 |
| YYHG | ≤ 0.25 |
| MEHG | 11.9 |
| QEHG | 11.2 |
| HDSR | ≤ 0.25 |
| DTEC | ≤ 0.25 |
| LQRA | ≤ 0.25 |
| AIQG | ≤ 0.25 |

| Variant | enrichment ratio |
| --- | --- |
| YGYF | ≤ 0.25 |
| GGAK | ≤ 0.25 |
| NGRQ | ≤ 0.25 |
| SPVN | ≤ 0.25 |
| SNVN | 13.3 |
| SNNN | 16.8 |
| SLNN | ≤ 0.25 |
| NQCL | ≤ 0.25 |
| SRNN | ≤ 0.25 |
| SNMN | 22.4 |
| SNQN | ≤ 0.25 |
| SNCL | 14.4 |
| IQCL | ≤ 0.25 |
| SNPN | ≤ 0.25 |
| HEMN | ≤ 0.25 |
| TFHC | ≤ 0.25 |
| NQTW | ≤ 0.25 |
| ARRF | ≤ 0.25 |
| VRLN | ≤ 0.25 |
| SRSL | ≤ 0.25 |
| SNSL | 16.8 |
| SRCL | 6.4 |
| SLVN | 1.02 |
| SLVY | ≤ 0.25 |

| Variant | enrichment ratio |
| --- | --- |
| SPVY | ≤ 0.25 |
| SQVN | 20.3 |
| SQCL | 12.1 |
| NQVN | ≤ 0.25 |
| GQCL | 7.51 |
| SQVY | 14.2 |
| SQSL | 9.58 |
| GRRN | ≤ 0.25 |
| QVFR | ≤ 0.25 |
| QFNA | ≤ 0.25 |
| FSTQ | ≤ 0.25 |
| NDYC | ≤ 0.25 |
| PTST | ≤ 0.25 |
| QIDF | ≤ 0.25 |
| NSVL | ≤ 0.25 |
| LHGW | ≤ 0.25 |
| NGIL | ≤ 0.25 |
| LHHH | ≤ 0.25 |
| ELYP | ≤ 0.25 |
| WNMN | 12 |
| SNRL | ≤ 0.25 |
| TNSL | 12.2 |
| MNSL | 4.59 |
| MKVN | ≤ 0.25 |

| Variant | enrichment ratio |
| --- | --- |
| SNNL | 13.1 |
| SNEL | ≤ 0.25 |
| WRMN | ≤ 0.25 |
| LNSL | ≤ 0.25 |
| QEVN | ≤ 0.25 |
| MEVN | 17.3 |
| WNNL | ≤ 0.25 |
| GPCQ | ≤ 0.25 |
| HTRL | ≤ 0.25 |
| WHQP | ≤ 0.25 |
| WEDV | ≤ 0.25 |
| HDYF | ≤ 0.25 |
| AHNC | ≤ 0.25 |
| WAWV | ≤ 0.25 |
| PHYI | ≤ 0.25 |
| RGSM | ≤ 0.25 |
| CFSM | 18.5 |
| WFSM | ≤ 0.25 |
| CVSM | ≤ 0.25 |
| GGSM | 7.14 |
| TGSM | 23.5 |
| KTCN | ≤ 0.25 |
| HRWF | ≤ 0.25 |
| DYHL | ≤ 0.25 |

| Variant | enrichment ratio |
| --- | --- |
| MIWN | ≤ 0.25 |
| MICN | 31.9 |
| MILN | 17.5 |
| MICI | 0.945 |
| MINL | ≤ 0.25 |
| MFCN | ≤ 0.25 |
| MIRW | ≤ 0.25 |
| SSFG | ≤ 0.25 |
| ACNT | ≤ 0.25 |
| ACVT | 1.11 |
| ACVL | 5.91 |
| AILK | 2.69 |
| ACLV | 16 |
| ACWL | ≤ 0.25 |
| ACLL | 13.3 |
| ACWI | ≤ 0.25 |
| ACIV | 0.927 |
| ACHK | ≤ 0.25 |
| ACLT | 11.7 |
| ACLK | 13.7 |
| FPKK | ≤ 0.25 |
| KLEK | ≤ 0.25 |
| STHN | ≤ 0.25 |
| CFKF | ≤ 0.25 |

| Variant | enrichment ratio |
| --- | --- |
| MMGD | ≤ 0.25 |
| TVTR | 2.26 |
| TRGD | ≤ 0.25 |
| QIWC | ≤ 0.25 |
| KYLR | ≤ 0.25 |
| TGGL | 3.52 |
| YWNM | ≤ 0.25 |
| YRPI | ≤ 0.25 |
| ACLC | 12.2 |
| ACDS | 0.253 |
| AKCN | 5.46 |
| ACYM | 0.253 |
| ACNS | ≤ 0.25 |
| ACLS | 6.09 |
| KCCN | ≤ 0.25 |
| ACCN | 12.1 |
| ACIC | 9.45 |
| ACLI | 5.06 |
| ACLN | 13.6 |
| ACLA | 11.6 |
| KVRT | ≤ 0.25 |
| AYPT | ≤ 0.25 |
| QIHR | ≤ 0.25 |
| QDCY | ≤ 0.25 |

| Variant | enrichment ratio |
| --- | --- |
| AARG | ≤ 0.25 |
| DLGS | ≤ 0.25 |
| VYSL | ≤ 0.25 |
| PPRP | ≤ 0.25 |
| PSLE | ≤ 0.25 |
| QMSW | ≤ 0.25 |
| ACGY | ≤ 0.25 |
| ACNY | 0.855 |
| ACLY | 15.2 |
| WFSN | ≤ 0.25 |
| ISKP | ≤ 0.25 |
| LFTC | ≤ 0.25 |
| AKVG | ≤ 0.25 |
| AIVC | 19.1 |
| WIVC | ≤ 0.25 |
| AKVC | 15.3 |
| KKVC | ≤ 0.25 |
| AIVG | 7.78 |
| VMGF | ≤ 0.25 |
| MMWG | ≤ 0.25 |
| FSQV | ≤ 0.25 |
| TSMD | 10.7 |
| TSQV | 12.2 |
| KSMS | ≤ 0.25 |

| Variant | enrichment ratio |
| --- | --- |
| TSWG | 16.6 |
| FSMS | 1.68 |
| TSMG | 13 |
| LCWG | ≤ 0.25 |
| KSQV | ≤ 0.25 |
| TSMS | 26.4 |
| KSMG | ≤ 0.25 |
| EDGN | ≤ 0.25 |
| WMLF | ≤ 0.25 |
| DHGA | ≤ 0.25 |
| GPST | ≤ 0.25 |
| FTYH | ≤ 0.25 |
| IRVV | ≤ 0.25 |
| DYPQ | ≤ 0.25 |
| EQAY | ≤ 0.25 |
| NSWL | 1.26 |
| WSSA | ≤ 0.25 |
| FRMR | ≤ 0.25 |
